# From article PMC7862700, “An all-to-all approach to the identification of sequence-specific readers for epigenetic DNA modifications on cytosine”
# Key:
# Experiment in all cases: DAPPL (digital affinity profiling via proximity ligation, sequencing); 10 mM Tris-HCl pH 7.5, 50 mM NaCl, 1 mM DTT, 4% glycerol, room temperature, 30 min; GST-TFs on glutathione beads, 16-mer random dsDNA library, 0.1% formaldehyde crosslink after washing; high values mean tight binding
# ELK1 = target: T1, ELK1 (Homo sapiens, UniProt P19419 1-428); settings: protein: recombinant; tags: N-terminal GST; dsDNA, one strand shown
# T1 sequence: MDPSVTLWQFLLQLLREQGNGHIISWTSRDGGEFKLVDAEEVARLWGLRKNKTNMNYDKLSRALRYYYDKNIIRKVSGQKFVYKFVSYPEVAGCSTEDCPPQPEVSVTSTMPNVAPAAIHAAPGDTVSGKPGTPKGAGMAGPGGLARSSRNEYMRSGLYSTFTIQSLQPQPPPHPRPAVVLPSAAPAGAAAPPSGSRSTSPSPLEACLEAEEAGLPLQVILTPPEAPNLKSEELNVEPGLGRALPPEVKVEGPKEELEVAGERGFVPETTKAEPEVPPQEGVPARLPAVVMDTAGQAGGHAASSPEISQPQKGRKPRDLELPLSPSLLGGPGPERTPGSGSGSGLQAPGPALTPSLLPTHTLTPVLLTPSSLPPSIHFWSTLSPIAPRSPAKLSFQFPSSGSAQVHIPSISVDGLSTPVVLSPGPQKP
# How it was run: (§1)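 Binding signal is each hexamer's read frequency for a factor divided by its frequency in the tag-only sample. The factors were GST-fused human transcription factors from yeast, captured on glutathione beads, DNA-barcoded and pooled with that sample. Pools were incubated with 200 nmole of a random double-stranded 16-mer DNA library in Tris/NaCl/DTT/glycerol buffer at room temperature for 30 min, then washed, crosslinked with 0.1% formaldehyde, proximity-ligated with BsaI/T4 ligase (1 h, 37 °C), PCR-amplified and sequenced on an Illumina NextSeq500.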
# ERG = target: T2, ERG (Homo sapiens, UniProt P11308 1-479); settings: protein: recombinant; tags: N-terminal GST; dsDNA, one strand shown
# T2 sequence: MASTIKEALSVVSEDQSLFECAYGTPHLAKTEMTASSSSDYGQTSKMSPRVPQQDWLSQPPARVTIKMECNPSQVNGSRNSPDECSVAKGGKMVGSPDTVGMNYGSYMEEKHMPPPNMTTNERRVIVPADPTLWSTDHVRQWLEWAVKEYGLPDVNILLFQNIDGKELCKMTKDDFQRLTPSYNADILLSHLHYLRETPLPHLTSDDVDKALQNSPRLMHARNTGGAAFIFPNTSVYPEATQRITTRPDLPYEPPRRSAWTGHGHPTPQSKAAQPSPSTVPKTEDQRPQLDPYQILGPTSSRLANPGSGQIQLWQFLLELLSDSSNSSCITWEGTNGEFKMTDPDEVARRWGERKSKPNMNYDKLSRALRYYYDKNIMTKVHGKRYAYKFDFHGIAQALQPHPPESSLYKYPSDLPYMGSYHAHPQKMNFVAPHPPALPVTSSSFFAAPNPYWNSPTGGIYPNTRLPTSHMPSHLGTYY
# How it was run: as §1
# ELF1 = ELF1 (Homo sapiens, UniProt P32519 1-619); settings: protein: recombinant; tags: N-terminal GST; dsDNA, one strand shown
# How it was run: as §1
# EHF = target: T3, EHF (Homo sapiens, UniProt Q9NZC4 1-300); settings: protein: recombinant; tags: N-terminal GST; dsDNA, one strand shown
# T3 sequence: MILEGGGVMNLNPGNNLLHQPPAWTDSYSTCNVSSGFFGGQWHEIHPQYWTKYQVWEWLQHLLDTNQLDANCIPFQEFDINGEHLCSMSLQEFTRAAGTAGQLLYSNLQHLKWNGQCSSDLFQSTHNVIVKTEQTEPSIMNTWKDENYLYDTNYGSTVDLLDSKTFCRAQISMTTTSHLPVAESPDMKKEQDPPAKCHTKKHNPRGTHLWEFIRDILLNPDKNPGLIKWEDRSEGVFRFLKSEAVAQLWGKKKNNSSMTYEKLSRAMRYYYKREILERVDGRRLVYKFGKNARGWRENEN
# How it was run: as §1
# SPI1 = SPI1 (Homo sapiens, UniProt P17947 1-270); settings: protein: recombinant; tags: N-terminal GST; dsDNA, one strand shown
# How it was run: as §1
# SPIB = SPIB (Homo sapiens, UniProt Q01892 1-262); settings: protein: recombinant; tags: N-terminal GST; dsDNA, one strand shown
# How it was run: as §1
# ELK3 = target: T4, ELK3 (Homo sapiens, UniProt P41970 1-407); settings: protein: recombinant; tags: N-terminal GST; dsDNA, one strand shown
# T4 sequence: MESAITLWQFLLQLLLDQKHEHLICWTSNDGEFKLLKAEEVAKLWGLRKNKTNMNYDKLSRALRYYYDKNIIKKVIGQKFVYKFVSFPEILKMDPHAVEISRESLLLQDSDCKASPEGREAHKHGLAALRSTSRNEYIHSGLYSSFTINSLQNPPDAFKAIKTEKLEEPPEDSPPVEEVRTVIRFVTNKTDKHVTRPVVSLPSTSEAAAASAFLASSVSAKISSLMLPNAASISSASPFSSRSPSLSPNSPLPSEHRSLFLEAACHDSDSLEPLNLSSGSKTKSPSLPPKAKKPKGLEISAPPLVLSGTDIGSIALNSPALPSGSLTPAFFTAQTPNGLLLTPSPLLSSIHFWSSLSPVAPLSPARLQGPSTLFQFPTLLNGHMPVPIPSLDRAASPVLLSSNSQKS
# How it was run: as §1
# HSF1 = HSF1 (Homo sapiens, UniProt Q00613 1-529); settings: protein: recombinant; tags: N-terminal GST; chain copies: 3; dsDNA, one strand shown
# How it was run: as §1
# SPIC = target: T5, SPIC (Homo sapiens, UniProt Q8N5J4 1-248); settings: protein: recombinant; tags: N-terminal GST; dsDNA, one strand shown
# T5 sequence: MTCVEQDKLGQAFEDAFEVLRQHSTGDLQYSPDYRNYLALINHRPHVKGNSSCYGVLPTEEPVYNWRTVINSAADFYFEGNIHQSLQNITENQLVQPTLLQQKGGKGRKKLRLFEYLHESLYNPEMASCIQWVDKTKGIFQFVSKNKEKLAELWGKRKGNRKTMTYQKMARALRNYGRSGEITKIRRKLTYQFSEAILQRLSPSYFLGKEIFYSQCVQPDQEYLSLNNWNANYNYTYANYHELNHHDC
# How it was run: as §1
# ELK4 = target: T6, ELK4 (Homo sapiens, UniProt P28324-2 1-405); settings: protein: recombinant; tags: N-terminal GST; dsDNA, one strand shown
# T6 sequence: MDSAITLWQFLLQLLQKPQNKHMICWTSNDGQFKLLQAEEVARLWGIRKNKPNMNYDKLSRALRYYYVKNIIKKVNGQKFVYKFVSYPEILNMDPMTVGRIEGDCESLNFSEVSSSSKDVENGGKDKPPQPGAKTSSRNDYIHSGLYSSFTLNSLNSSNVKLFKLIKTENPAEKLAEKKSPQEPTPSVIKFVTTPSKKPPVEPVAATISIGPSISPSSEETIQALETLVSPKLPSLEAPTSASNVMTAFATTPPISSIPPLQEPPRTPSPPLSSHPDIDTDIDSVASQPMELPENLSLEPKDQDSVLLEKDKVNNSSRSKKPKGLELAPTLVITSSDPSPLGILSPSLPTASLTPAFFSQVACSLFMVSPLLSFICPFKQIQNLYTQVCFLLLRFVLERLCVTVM
# How it was run: as §1
# ETV2 = target: T7, ETV2 (Homo sapiens, UniProt O00321 1-342); settings: protein: recombinant; tags: N-terminal GST; dsDNA, one strand shown
# T7 sequence: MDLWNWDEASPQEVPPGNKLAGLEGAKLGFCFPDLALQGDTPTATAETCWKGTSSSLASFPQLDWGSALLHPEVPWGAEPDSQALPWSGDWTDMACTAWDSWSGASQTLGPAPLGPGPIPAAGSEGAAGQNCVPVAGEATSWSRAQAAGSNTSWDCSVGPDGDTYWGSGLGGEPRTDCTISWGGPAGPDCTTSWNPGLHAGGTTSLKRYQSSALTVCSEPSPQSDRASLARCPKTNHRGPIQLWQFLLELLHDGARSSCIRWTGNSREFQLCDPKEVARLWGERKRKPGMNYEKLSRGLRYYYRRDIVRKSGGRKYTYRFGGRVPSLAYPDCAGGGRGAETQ
# How it was run: as §1
# ELF3 = target: T8, ELF3 (Homo sapiens, UniProt P78545 1-371); settings: protein: recombinant; tags: N-terminal GST; dsDNA, one strand shown
# T8 sequence: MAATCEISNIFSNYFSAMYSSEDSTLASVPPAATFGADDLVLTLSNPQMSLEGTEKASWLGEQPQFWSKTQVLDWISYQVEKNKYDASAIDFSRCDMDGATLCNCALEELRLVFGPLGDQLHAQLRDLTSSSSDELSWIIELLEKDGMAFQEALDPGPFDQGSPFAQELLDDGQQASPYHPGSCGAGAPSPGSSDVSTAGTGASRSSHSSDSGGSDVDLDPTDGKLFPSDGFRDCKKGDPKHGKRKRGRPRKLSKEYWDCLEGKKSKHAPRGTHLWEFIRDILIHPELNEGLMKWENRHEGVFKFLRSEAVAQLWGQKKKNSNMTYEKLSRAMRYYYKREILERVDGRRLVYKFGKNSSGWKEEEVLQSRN
# How it was run: as §1
# ETV1 = ETV1 (Homo sapiens, UniProt P50549 1-477); settings: protein: recombinant; tags: N-terminal GST; dsDNA, one strand shown
# How it was run: as §1
# ERF = target: T9, ERF (Homo sapiens, UniProt P50548 1-548); settings: protein: recombinant; tags: N-terminal GST; dsDNA, one strand shown
# T9 sequence: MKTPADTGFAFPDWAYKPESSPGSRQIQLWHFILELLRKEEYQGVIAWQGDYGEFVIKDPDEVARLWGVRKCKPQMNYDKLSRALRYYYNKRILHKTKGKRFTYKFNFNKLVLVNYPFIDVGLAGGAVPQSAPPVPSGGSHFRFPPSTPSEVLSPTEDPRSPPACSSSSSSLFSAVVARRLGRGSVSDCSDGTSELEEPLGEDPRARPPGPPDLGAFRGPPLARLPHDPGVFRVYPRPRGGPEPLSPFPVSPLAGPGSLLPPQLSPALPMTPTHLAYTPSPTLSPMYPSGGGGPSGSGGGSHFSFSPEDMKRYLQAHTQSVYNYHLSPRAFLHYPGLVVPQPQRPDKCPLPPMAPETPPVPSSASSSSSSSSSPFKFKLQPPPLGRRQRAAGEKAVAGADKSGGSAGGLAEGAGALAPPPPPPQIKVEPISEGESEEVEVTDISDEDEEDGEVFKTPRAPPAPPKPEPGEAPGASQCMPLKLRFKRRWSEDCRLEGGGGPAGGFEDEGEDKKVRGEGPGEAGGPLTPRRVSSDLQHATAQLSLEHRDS
# How it was run: as §1
# ETS2 = target: T10, ETS2 (Homo sapiens, UniProt P15036 1-469); settings: protein: recombinant; tags: N-terminal GST; dsDNA, one strand shown
# T10 sequence: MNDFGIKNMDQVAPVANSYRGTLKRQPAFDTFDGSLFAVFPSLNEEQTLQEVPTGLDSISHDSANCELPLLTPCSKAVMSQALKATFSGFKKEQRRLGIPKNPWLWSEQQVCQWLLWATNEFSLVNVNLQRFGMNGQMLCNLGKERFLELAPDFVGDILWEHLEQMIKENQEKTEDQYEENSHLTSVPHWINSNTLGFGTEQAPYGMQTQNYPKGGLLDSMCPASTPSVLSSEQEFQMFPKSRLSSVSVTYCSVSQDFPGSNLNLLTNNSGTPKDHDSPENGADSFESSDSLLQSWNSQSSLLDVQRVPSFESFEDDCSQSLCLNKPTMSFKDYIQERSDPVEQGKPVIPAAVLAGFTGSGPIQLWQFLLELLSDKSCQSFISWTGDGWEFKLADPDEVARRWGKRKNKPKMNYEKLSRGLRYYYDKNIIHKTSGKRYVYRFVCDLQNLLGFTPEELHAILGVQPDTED
# How it was run: as §1
# Sequence of HSF1 (Q00613 whole entry): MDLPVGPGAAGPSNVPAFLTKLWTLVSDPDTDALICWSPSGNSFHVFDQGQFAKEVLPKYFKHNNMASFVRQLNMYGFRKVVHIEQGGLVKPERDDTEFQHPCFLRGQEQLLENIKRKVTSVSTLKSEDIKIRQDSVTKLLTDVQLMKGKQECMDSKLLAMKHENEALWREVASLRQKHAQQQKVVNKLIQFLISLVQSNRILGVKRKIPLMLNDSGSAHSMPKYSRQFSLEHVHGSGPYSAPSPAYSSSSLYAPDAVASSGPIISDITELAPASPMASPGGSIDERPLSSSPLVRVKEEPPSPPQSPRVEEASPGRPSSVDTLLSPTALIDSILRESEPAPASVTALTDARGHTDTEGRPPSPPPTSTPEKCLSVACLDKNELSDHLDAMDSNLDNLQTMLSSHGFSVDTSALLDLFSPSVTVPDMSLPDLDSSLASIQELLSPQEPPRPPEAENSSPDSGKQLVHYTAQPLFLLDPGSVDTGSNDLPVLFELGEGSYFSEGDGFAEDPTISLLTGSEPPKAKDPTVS
# Sequence of ETV1 (P50549 whole entry): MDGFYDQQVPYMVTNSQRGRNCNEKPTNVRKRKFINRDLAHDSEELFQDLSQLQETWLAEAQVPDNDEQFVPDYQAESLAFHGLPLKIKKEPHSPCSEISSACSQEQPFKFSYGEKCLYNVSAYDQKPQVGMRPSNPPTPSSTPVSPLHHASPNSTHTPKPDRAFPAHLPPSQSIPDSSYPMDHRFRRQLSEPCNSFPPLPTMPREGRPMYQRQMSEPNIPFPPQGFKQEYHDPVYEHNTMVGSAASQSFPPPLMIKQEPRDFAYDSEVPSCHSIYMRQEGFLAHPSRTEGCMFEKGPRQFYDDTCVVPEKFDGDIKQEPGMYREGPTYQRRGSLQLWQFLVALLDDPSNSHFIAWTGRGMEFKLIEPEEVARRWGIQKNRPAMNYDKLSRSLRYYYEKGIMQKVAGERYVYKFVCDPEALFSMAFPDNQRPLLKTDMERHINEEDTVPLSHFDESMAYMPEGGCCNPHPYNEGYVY
# Sequence of ELF1 (P32519 whole entry): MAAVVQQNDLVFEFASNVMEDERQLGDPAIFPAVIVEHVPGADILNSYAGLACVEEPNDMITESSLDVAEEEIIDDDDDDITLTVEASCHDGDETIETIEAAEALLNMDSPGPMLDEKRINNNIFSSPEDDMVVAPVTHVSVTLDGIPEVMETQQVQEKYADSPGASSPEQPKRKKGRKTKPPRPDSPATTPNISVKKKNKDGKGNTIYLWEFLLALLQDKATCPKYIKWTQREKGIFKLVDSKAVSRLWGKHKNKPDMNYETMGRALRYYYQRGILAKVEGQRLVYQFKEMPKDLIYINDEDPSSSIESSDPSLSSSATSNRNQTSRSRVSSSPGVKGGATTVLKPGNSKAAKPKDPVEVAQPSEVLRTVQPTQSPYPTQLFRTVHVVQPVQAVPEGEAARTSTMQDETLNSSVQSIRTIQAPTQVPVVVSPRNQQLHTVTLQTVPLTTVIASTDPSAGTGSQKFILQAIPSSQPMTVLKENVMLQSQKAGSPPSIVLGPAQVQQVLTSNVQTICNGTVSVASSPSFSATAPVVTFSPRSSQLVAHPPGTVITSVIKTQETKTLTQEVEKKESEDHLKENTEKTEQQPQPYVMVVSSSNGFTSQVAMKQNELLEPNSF
# Sequence of SPIB (Q01892 whole entry): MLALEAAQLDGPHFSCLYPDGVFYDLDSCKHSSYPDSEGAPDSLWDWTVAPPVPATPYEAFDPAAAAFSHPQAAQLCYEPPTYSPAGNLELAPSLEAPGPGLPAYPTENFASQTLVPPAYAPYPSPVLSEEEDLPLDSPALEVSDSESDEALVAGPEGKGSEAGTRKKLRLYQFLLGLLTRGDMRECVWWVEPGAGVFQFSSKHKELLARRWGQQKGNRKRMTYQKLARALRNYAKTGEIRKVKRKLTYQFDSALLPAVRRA
sequence,measurement,setting,value
CGCAAA,binding signal,ELK1,"1.01 fold enrichment (6-mer frequency, TF over GST control)"
same,binding signal,ERG,"1.04 fold enrichment (6-mer frequency, TF over GST control)"
same,binding signal,ELF1,"1 fold enrichment (6-mer frequency, TF over GST control)"
same,binding signal,EHF,"1.03 fold enrichment (6-mer frequency, TF over GST control)"
same,binding signal,SPI1,"1.05 fold enrichment (6-mer frequency, TF over GST control)"
same,binding signal,SPIB,"1.02 fold enrichment (6-mer frequency, TF over GST control)"
same,binding signal,ELK3,"1.08 fold enrichment (6-mer frequency, TF over GST control)"
same,binding signal,HSF1,"1.01 fold enrichment (6-mer frequency, TF over GST control)"
same,binding signal,SPIC,"1.02 fold enrichment (6-mer frequency, TF over GST control)"
same,binding signal,ELK4,"1.03 fold enrichment (6-mer frequency, TF over GST control)"
same,binding signal,ETV2,"1.07 fold enrichment (6-mer frequency, TF over GST control)"
same,binding signal,ELF3,"1.13 fold enrichment (6-mer frequency, TF over GST control)"
same,binding signal,ETV1,"1.11 fold enrichment (6-mer frequency, TF over GST control)"
same,binding signal,ERF,"1.1 fold enrichment (6-mer frequency, TF over GST control)"
same,binding signal,ETS2,"1.06 fold enrichment (6-mer frequency, TF over GST control)"
